Measured values reported in PubChem BioAssay.
Activity calls are given as the source filed them.

Legend:
[1] = system: Plasmodium falciparum Sir2 (PF13_0152, Sir2A); assay: Plasmodium falciparum Sir2A binding compounds – biochemical, small-molecule microarray, 635 nm fluorescence, primary screen (AID 1098); conditions: fluorescence 635 nm, higher = more signal;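 further: score merges spot fluorescence intensity with its signal-to-noise ratio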
[2] = probe aDKK1 binding to arrayed compounds – biochemical, biotinylated probe, 635/667 nm fluorescence, primary screen (AID 1099); conditions: small-molecule microarray, higher = more signal;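 further: score merges 667nm spot fluorescence with signal to noise across triplicate slides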
[3] = probe aCHRDL2 binding to arrayed compounds – biochemical, biotinylated probe, 635/667 nm fluorescence, primary screen (AID 1100); conditions: small-molecule microarray, higher = more signal
[4] = change in splice reporter luminescence, either direction, cell-based, HEK293, spliceosome inhibition project, primary screen (AID 1101); conditions: HEK293 splicing luciferase reporter, 24 h, higher = more signal, called active from +8 up or from −8 down;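 further: HEK293 cells carrying a splicing-competent luciferase reporter gene; test concentration not given here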
[5] = target: Fibroblast growth factor 10 (Homo sapiens) (UniProt O15520); assay: compounds binding fibroblast growth factor 10 – biochemical, small-molecule microarray, 635 nm fluorescence, primary screen (AID 1102); conditions: FGF10 binding, fluorescence 635 nm, higher = more signal
[6] = system: glycogen synthase kinase-3 (GSK3A per assay name; protocol says GSK3B); assay: compounds binding glycogen synthase kinase-3 – biochemical, small-molecule microarray, 635 nm fluorescence, GSK3A, primary screen (AID 1103); conditions: fluorescence 635 nm, higher = more signal; further: the record names both GSK3A and GSK3B
[7] = target: Epidermal growth factor receptor (Homo sapiens) (UniProt P00533); assay: compounds binding epidermal growth factor receptor – biochemical, small-molecule microarray, 635 nm fluorescence, primary screen (AID 1104); conditions: EGFR binding, higher = more signal;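 further: score merges 667 nm emission intensity with spot signal to noise over triplicate slides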
[8] = target: Follistatin-related protein 3 (Homo sapiens) (UniProt O95633); assay: compounds binding follistatin-related protein 3 – biochemical, small-molecule microarray, 635 nm fluorescence, primary screen (AID 1105); conditions: FSTL3 binding, higher = more signal;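 further: score merges emission near 667 nm and signal to noise per printed spot across three slides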
[9] = target: Dickkopf-related protein 1 (Homo sapiens) (UniProt O94907); assay: small molecules binding DKK1 protein – biochemical, small-molecule microarray, 635 nm fluorescence scan, primary screen (AID 1106); conditions: higher = more signal;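 further: score merges emission near 667 nm with signal to noise over three replicate slides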
[10] = system: Inhibin beta A chain (activin A); assay: small molecules binding activin A – biochemical, small-molecule microarray, 635 nm fluorescence scan, primary screen (AID 1107); conditions: INHBA, higher = more signal;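 further: mouse activin A protein probed at 4.33 µg/mL on printed slides; score merges bound-protein fluorescence near 667 nm with spot signal-to-noise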
[11] = system: Human papillomavirus type 1a protein E7 (residues 44-93); assay: small molecules binding HPV E7 44-93 – biochemical, small-molecule microarray, residues 44-93, 635 nm fluorescence, primary screen (AID 1108); conditions: fluorescence 635 nm, higher = more signal;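 further: E7 fragment applied at 1 µg/mL in TBST for 1 h at 4 C; score combines spot fluorescence with its signal to noise ratio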
[12] = hepatitis C replication reporter changes, two-sided – Huh7 cells, luciferase reporter, HCV replication inhibitor project, primary screen (AID 1109); conditions: Huh7 HCV replicon luciferase reporter, 48 h; higher = more signal;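 further: huh7 hepatoma cells harbouring a luciferase neomycin HCV replicon reporter; luciferase luminescence as measure of HCV replicon replication; test concentration not given here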
[13] = target: Left-right determination factor 2 (Homo sapiens) (UniProt O00292); assay: small molecules binding LEFTY2 protein – biochemical, small-molecule microarray, 635 nm fluorescence scan, primary screen (AID 1110); conditions: higher = more signal
[14] = target: Calmodulin-1 (Homo sapiens) (UniProt P0DP23); assay: small molecules binding calmodulin-1 with EGTA – biochemical, small-molecule microarray, Cy5-labelled CALM1, profiling panel (AID 1111); conditions: Cy5-CALM1 binding fluorescence, higher = more signal;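 further: labelled calmodulin applied in Tris saline Tween buffer holding calcium plus EGTA and DTT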
[15] = target: Calmodulin-1 (Homo sapiens) (UniProt P0DP23); assay: small molecules binding Ca-loaded calmodulin-1 – biochemical, small-molecule microarray, Cy5-labelled CALM1, plus calcium, artefact control for SMM control-protein annotation, profiling panel (AID 1112); conditions: Cy5-CALM1 binding fluorescence, higher = more signal;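 further: score merges spot fluorescence with signal to noise from triplicate slides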
[16] = probe aWnt5a binding to arrayed compounds – biochemical, biotinylated probe, 635/667 nm fluorescence, primary screen (AID 1113); conditions: small-molecule microarray, higher = more signal;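 further: score merges 667 nm fluorescence intensity with signal-to-noise per printed feature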
[17] = probe aShh binding to arrayed compounds – biochemical, biotinylated probe, 635/667 nm fluorescence, primary screen (AID 1114); conditions: small-molecule microarray, higher = more signal;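 further: probe is biotin-labelled aShh protein from a stem cell growth factor screen; measures binding of labelled protein to compounds printed on the slide; score merges feature fluorescence at 667 nm with signal-to-noise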
[18] = probe aNog binding to arrayed compounds – biochemical, biotinylated probe, 635/667 nm fluorescence, primary screen (AID 1115); conditions: small-molecule microarray, higher = more signal;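 further: probe is biotinylated aNog protein used at 0.15 µg/mL for 1 h at 4 C; z-score combines 667 nm fluorescence of each spot with its signal to noise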
[19] = target: Torsin-1A-interacting protein 1 (Homo sapiens) (UniProt Q5JTV8); assay: compound microarray binding of lysate hLAP1 – cell lysate, small-molecule microarray, COS7 lysate, 635/667 nm fluorescence, primary screen (AID 1116); conditions: 635 nm fluorescence, higher = more signal
[20] = target: Alpha-bungarotoxin (Bungarus multicinctus) (UniProt P60615); assay: compounds binding labelled alpha-BTX control protein – biochemical, small-molecule microarray, Alexa647 label, 635/667 nm fluorescence, artefact control for SMM control protein annotation, profiling panel (AID 1117); conditions: alpha-BTX-A647 binding fluorescence, higher = more signal
Chain of Alpha-bungarotoxin (Bungarus multicinctus) (P60615 whole entry, looked up): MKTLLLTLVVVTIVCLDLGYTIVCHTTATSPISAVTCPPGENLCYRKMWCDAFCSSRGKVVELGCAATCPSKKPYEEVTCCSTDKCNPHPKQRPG

Chain of Follistatin-related protein 3 (Homo sapiens) (O95633 whole entry, looked up): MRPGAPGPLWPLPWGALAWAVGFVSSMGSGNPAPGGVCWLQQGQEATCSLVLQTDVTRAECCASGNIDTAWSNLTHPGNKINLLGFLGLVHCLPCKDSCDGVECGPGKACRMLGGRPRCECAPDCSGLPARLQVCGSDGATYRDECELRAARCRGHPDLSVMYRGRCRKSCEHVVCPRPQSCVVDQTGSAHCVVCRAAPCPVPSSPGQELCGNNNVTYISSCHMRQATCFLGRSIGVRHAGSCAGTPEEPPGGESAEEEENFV
Chain of Left-right determination factor 2 (Homo sapiens) (O00292 whole entry, looked up): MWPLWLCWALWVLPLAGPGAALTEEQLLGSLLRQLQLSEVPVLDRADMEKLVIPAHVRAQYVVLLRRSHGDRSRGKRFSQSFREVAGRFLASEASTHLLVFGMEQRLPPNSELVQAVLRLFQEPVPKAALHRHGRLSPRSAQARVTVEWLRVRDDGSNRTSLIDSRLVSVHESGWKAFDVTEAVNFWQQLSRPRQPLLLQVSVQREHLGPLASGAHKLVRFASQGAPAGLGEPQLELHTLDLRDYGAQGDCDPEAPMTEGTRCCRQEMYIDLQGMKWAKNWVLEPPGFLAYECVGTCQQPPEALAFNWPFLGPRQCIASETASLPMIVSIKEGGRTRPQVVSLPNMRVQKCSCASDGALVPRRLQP
Chain of Epidermal growth factor receptor (Homo sapiens) (P00533 whole entry, looked up): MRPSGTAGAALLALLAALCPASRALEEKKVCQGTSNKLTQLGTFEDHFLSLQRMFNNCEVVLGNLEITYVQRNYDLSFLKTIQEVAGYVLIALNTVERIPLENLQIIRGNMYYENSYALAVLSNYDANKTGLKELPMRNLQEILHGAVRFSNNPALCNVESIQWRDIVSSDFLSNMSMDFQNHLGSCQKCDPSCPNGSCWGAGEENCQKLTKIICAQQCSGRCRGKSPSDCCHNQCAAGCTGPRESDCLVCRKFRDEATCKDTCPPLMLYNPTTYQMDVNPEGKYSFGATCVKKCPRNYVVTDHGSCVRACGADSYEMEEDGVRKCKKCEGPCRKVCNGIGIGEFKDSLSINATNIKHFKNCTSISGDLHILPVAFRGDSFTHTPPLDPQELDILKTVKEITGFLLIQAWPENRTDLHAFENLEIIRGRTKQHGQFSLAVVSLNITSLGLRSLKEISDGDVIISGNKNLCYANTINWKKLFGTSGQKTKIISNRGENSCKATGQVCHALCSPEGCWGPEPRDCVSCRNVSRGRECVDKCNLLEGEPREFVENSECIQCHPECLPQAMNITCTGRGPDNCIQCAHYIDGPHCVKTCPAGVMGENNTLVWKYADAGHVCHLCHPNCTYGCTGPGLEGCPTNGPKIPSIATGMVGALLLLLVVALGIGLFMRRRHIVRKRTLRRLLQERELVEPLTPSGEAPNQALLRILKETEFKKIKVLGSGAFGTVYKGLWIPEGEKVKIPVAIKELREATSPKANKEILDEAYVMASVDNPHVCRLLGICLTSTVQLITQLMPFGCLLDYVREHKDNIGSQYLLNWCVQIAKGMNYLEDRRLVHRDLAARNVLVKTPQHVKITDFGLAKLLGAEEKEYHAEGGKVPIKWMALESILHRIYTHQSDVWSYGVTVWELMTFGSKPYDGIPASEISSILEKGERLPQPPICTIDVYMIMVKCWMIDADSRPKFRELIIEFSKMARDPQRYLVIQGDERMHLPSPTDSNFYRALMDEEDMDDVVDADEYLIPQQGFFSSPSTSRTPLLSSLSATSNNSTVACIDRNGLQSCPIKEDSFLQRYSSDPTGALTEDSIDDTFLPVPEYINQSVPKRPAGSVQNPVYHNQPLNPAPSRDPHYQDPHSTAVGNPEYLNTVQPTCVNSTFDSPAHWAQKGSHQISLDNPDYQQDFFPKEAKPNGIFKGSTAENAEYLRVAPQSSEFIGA
Chain of Torsin-1A-interacting protein 1 (Homo sapiens) (Q5JTV8 whole entry, looked up): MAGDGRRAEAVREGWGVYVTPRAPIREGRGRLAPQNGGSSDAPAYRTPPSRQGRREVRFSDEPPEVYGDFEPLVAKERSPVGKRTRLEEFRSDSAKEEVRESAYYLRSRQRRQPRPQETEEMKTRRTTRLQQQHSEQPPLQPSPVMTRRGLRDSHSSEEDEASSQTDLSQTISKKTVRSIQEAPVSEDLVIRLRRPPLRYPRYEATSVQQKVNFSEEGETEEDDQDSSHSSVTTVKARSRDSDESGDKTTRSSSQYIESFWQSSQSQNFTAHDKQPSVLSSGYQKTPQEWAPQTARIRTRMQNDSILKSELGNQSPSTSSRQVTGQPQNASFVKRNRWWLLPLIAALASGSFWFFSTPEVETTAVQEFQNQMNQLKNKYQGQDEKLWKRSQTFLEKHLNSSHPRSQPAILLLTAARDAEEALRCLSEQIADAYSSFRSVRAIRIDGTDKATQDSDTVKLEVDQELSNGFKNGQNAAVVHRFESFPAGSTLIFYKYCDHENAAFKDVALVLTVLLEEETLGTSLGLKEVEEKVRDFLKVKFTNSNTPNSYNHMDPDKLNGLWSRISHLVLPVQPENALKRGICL
Chain of Dickkopf-related protein 1 (Homo sapiens) (O94907 whole entry, looked up): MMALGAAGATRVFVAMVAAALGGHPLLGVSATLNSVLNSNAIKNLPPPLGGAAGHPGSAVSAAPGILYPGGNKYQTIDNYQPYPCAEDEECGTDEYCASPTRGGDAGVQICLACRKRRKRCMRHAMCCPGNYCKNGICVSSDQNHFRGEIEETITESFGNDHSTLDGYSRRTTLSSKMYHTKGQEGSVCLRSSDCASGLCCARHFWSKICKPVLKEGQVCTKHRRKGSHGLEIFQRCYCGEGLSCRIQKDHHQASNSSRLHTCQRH
Chain of Fibroblast growth factor 10 (Homo sapiens) (O15520 whole entry, looked up): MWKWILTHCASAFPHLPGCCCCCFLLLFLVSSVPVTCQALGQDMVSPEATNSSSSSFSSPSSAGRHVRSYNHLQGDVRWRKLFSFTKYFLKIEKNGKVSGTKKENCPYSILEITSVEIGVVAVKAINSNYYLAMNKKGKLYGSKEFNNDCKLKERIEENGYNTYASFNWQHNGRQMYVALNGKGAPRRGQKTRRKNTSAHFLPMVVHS

SMILES	composite z-score [1]	composite z-score [2]	composite z-score [3]	z-score [4]	composite z-score [5]	composite z-score [6]	composite z-score [7]	composite z-score [8]	composite z-score [9]	composite z-score [10]	composite z-score [11]	z-score [12]	composite z-score [13]	composite z-score [14]	composite z-score [15]	composite z-score [16]	composite z-score [17]	composite z-score [18]	composite z-score [19]	composite z-score [20]
CC(C)C(=C=CC[C@H](O)c1ccc(OCCO)cc1)CCO	1.42	0.0229	0.0152	0.0477 (inactive)	0.835	0.145	0.0098	0.842	0.296	0.943	1.39	-0.119	0.131	0.219	-0.729	-0.0107	0.163	0.508	0.828	0.663
O=C1[C@@]23C=C(Br)[C@H](C[C@@H]2CCOC3)[C@@]12CO2	0.204	-0.327	-0.478	0.149 (inactive)	0.254	0.329	0.442	0.473	0.485	0.684	0.364	-2.17	0.459	-0.206	-0.657	-0.0585	0.151	-0.303	1.53	0.331
CC1(C)[C@@H]2CC(C(O)C3C=CC4C(=O)N(Cc5ccccc5)C(=O)C4N3n3cnnc3)=C[C@H]1C2 (stereo not given in full)	0.779	0.454	0.355	-0.0958 (inactive)	0.801	1.28	0.0902	0.74	0.0252	1.2	1.4	-0.254	0.223	0.549	-0.0552	0.0374	-0.271	-0.0304	0.187	0.6
C=CCNC(=O)[C@@H]1[C@H]2C(=O)O[C@H](c3ccccc3)[C@H](c3ccccc3)N2[C@H](c2ccccc2OCCO)[C@@]12C(=O)N(C(=O)OCCOC)c1ccccc12	1.54	-0.0073	-0.0387	-0.108 (inactive)	1.27	1.33	0.828	1.44	0.825	0.843	1.43	-2.64	0.877	0.926	-0.464	0.132	0.126	-0.331	0.784	1.25
O=C1C[C@]2(c3ccc([N+](=O)[O-])cc3)C(=O)N(CC(F)(F)F)c3cc(CO)ccc3[C@H]2N1C1CCCCC1	-0.535	0.246	0.564	0.465 (inactive)	-0.431	-0.161	-1.1	-0.883	-0.906	0.23	-0.83	0.909	-1.34	-0.74	-0.624	-0.103	-0.221	-0.495	-0.555	-0.605
CO[C@H]1O[C@H](CO)[C@@H](OC(=O)Nc2ccccc2)[C@H](OC(=O)Nc2ccccc2)[C@@H]1OC(=O)Nc1ccccc1	1.48	-0.136	-0.103	-1.29 (inactive)	1.44	1.3	1.12	1.11	0.439	0.0784	1.39	-1.93	0.179	0.928	-0.136	0.111	-0.0793	-0.541	0.835	0.796
CC(C)N1C(=O)C[C@@](C(=O)NCC(F)(F)F)(c2ccc([N+](=O)[O-])cc2)[C@H]1c1ccc(CO)cc1	1.42	-0.186	0.52	-0.259 (inactive)	-0.244	0.0211	-0.399	-0.241	-0.272	0.5	0.627	-0.672	-0.383	-0.273	-0.411	-0.178	-0.372	-0.368	-0.0079	0.259
COc1cc2c(cc1OC)CN(C(=O)[C@H]1[C@@H]3C(=O)O[C@@H](c4ccccc4)[C@@H](c4ccccc4)N3[C@@H](c3ccc(O)cc3)[C@]13C(=O)Nc1ccc(C#CCCO)cc13)CC2	0.957	0.0325	0.481	0.0673 (inactive)	0.398	0.0837	-0.0179	0.249	-0.0546	0.224	1.4	-0.838	-0.0265	0.382	0.0412	-0.0403	-0.0553	-0.472	0.469	1.04
CCOC(=O)C[C@H]1[C@H](OC(=O)c2ccc(C(=O)c3ccccc3)cc2)[C@@H](NC(=O)c2ccccc2)c2cc(OCCCO)ccc2N1C(=O)c1ccc2ccccc2n1	0.295	-0.349	-0.267	0.487 (inactive)	-0.286	1.05	0.267	0.399	-0.186	-0.136	1.31	-1.16	0.495	1.61	0.506	-0.0614	-0.138	-0.308	0.239	0.635
O=C1c2ccccc2[C@](Cc2ccccc2I)(C(=O)NCC(F)(F)F)[C@H](c2ccc(CO)cc2)N1Cc1ccccc1Cl	1.4	-0.0951	0.502	-0.504 (inactive)	0.588	0.539	0.0527	0.923	-0.19	0.41	1.41	-0.798	-0.141	1.03	0.512	-0.0472	0.0632	-0.239	0.208	0.918
C[N+](C)(C)CCCCNC(=O)[C@@H]1C[C@@H]2C(=O)N[C@@H](Cc3ccccc3)C(=O)N2[C@@H]1c1cccc(OCCO)c1	1.32	-0.0907	0.361	-0.379 (inactive)	0.849	-0.494	-0.35	0.683	1.49	-0.15	-1.03	-0.759	0.633	-0.985	0.18	-0.178	-0.0146	-0.12	0.0849	-0.671
C=C(CCCC)/C(=C/C[C@@H](OC(=O)c1ccncc1)c1ccc(OCCO)cc1)c1cc(C(=O)OC)ccc1OC	0.0247	0.0101	-0.287	0.489 (inactive)	0.876	0.605	-0.0331	0.937	0.135	0.218	1.41	-1.91	-0.0304	0.168	-0.959	-0.166	-0.138	-0.144	0.883	0.311
Oc1ccc2cc[n+](Cc3sc4ccccc4c3Cl)cc2c1	0.23	0.0518	0.799	-1.74 (inactive)	0.469	-0.402	-0.0568	0.618	0.481	1.28	-0.317	0.514	0.0344	-0.481	-0.683	-0.124	0.318	-0.29	1.22	1.02
COC(=O)[C@@]1(Cc2ccc(OC)cc2)[C@@H]2C(=CC(=O)[C@H]2CC(=O)C(=O)N2CCCC2)CN1C(=O)c1ccccc1	0.108	1.01	0.918	-2.47 (inactive)	-0.148	-0.573	0.351	0.0649	-0.69	0.765	-0.514	-1.88	-0.505	0.946	0.713	0.368	1.06	1.04	0.674	0.15
C=C[C@@H](COC(=O)OC(C)(C)C)N(Cc1ccc(OC)cc1)S(=O)(=O)c1ccc(Br)cc1	0.487	-0.189	0.166	0.255 (inactive)	0.541	0.632	0.691	1	0.513	0.841	1.28	-0.987	0.537	-0.042	-0.439	-0.0977	0.0121	-0.326	0.173	0.268
O=C1C[C@@](C(=O)NCC(F)(F)F)(c2ccc([N+](=O)[O-])cc2)[C@@H](c2ccc(CO)cc2I)N1C1CCCCC1	0.47	0.0918	0.574	0.0169 (inactive)	1.09	1.18	0.515	0.995	0.155	0.539	1.47	-2.54	0.386	0.511	0.074	-0.0758	-0.181	0.437	1.62	0.0759
COC(=O)[C@@]1(Cc2ccccc2)N=C(c2ccc(OCCCO)cc2)O[C@H]1c1ccccc1	1.65	0.206	0.893	6.38 (inactive)	0.0071	0.319	-1.08	-1.05	-0.862	0.599	0.968	-1.98	-1.06	0.288	-0.0316	-0.0647	0.261	1.14	2.32	1.93
CN1C(=O)C2C=CC(C(O)c3ccc([N+](=O)[O-])cc3)N(N3CCCCC3)C2C1=O (stereo not given)	1.41	0.193	0.956	0.943 (inactive)	0.941	0.964	0.4	0.832	-0.0607	1.23	1.33	0.702	0.169	1.42	0.0877	0.0913	0.108	1.59	-0.0204	1.08
CC(C)C(=C=CC[C@@H](O)c1ccc(OCCO)cc1)C[C@@H](O)COCc1ccccc1	0.413	-0.133	-0.222	-1.97 (inactive)	1.23	0.099	-0.516	0.478	-0.198	0.992	0.702	-0.453	0.164	-0.774	-0.918	0.505	-0.0553	0.526	1.51	0.119
CC(C)N1C(=O)c2ccccc2[C@](C)(C(=O)NCCN2CCOCC2)[C@@H]1c1ccc(CO)cc1	0.24	-0.0879	0.987	0.0672 (inactive)	-0.499	-0.608	-1.13	-0.115	-0.75	0.503	0.416	-0.366	-1.03	-0.454	0.23	-0.139	-0.206	-0.213	0.143	0.0722
O=C(c1ccccc1)N1Cc2ccccc2C[C@@]2(COC(c3ccc(OCCCO)cc3)=N2)C1=O	1.5	0.298	0.657	0.372 (inactive)	1.1	1.29	0.0545	0.796	0.146	0.7	1.4	-1.25	0.252	1.32	0.566	-0.0512	0.184	-0.486	1.31	1.83
